{"source": "paper PMC4336329", "about": "(PLoS ONE, 2015)", "note": "About 14,000 (4.5%) of roughly 310,000 compounds showed an effect of 50% or more. Effects have a minus sign here. What follows is part of a selection rich in strong results, with near analogues and random picks from the rest.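 Note: peak tail current of the secondary pulse compared with the same well before compound.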", "data": [{"molecular_target": "human ether-à-go-go-related gene (hERG) potassium channel (human, UniProt Q12809)", "sequence (Q12809 whole entry, looked up)": "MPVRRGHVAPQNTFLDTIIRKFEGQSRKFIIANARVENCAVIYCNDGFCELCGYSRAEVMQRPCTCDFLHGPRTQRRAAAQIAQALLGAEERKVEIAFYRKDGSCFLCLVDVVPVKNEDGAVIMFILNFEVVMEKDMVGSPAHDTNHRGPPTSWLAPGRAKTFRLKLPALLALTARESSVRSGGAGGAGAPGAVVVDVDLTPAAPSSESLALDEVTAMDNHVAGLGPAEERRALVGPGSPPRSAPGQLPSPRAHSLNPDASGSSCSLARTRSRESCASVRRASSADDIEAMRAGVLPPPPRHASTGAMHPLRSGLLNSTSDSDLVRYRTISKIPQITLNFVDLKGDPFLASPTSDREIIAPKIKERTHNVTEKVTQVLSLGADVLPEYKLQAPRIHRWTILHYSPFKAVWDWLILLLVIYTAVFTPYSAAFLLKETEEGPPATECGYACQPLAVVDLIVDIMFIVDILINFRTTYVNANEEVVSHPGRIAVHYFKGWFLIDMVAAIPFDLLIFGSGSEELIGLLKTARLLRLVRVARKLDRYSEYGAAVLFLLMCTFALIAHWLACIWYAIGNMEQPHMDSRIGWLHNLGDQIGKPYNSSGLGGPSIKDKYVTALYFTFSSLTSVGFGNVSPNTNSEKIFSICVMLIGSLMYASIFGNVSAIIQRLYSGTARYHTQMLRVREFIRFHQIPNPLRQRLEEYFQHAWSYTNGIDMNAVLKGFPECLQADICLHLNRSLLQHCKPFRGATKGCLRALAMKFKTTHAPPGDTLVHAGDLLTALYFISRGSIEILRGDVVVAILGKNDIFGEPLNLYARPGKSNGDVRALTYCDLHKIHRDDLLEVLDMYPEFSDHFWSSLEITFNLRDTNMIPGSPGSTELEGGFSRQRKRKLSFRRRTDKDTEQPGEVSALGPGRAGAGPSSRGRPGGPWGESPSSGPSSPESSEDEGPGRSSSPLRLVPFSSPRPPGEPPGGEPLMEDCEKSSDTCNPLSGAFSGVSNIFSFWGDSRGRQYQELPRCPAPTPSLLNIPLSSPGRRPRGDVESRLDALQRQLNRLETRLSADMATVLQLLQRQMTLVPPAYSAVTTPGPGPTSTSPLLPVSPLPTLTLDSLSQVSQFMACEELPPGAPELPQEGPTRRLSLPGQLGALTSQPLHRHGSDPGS", "assay": "primary screen, population patch clamp on CHO cells stably expressing hERG; higher = less effect of the substance", "units": {"hERG current change (%, negative = inhibition) at 10uM": "%"}, "values": [{"smiles": "Cc1ccccc1COc1ccc(-c2nn[nH]n2)cc1", "hERG current change (%, negative = inhibition) at 10uM": 13}, {"smiles": "Cc1ccc(NC(=S)N(Cc2cccs2)Cc2cc3cccc(C)c3[nH]c2=O)cc1", "hERG current change (%, negative = inhibition) at 10uM": -9.88}, {"smiles": "COc1ccc(C(=O)CN2CCN(S(=O)(=O)c3cccc([N+](=O)[O-])c3)CC2)cc1OC", "hERG current change (%, negative = inhibition) at 10uM": -5.28}, {"smiles": "C=CCn1c(SCC(=O)Nc2cccnc2Cl)nnc1-c1ccccc1F", "hERG current change (%, negative = inhibition) at 10uM": -15.5}, {"smiles": "CC(=O)Nc1ccc(NC(=O)CC2SC(=O)N(CC(=O)c3ccccc3)C2=O)cc1", "note": "(centres unmarked)", "hERG current change (%, negative = inhibition) at 10uM": 7.25}, {"smiles": "COc1ccccc1NC(=O)CN1CCN(CC(=O)Nc2cc(NC(C)=O)ccc2OC)CC1", "hERG current change (%, negative = inhibition) at 10uM": -50.3}, {"smiles": "C=CCc1ccc(OCC(O)CN2CCN(c3ccccc3OC)CC2)c(OC)c1.Cl", "note": "(centres unmarked)", "hERG current change (%, negative = inhibition) at 10uM": -16.2}, {"smiles": "COc1cc(CNn2cn[nH]c2=S)cc(Br)c1OCc1ccccc1F", "hERG current change (%, negative = inhibition) at 10uM": 6.75}, {"smiles": "Cc1ccc(CN2CCC(n3nccc3NC(=O)C3CCOC3)CC2)cc1", "note": "(centres unmarked)", "hERG current change (%, negative = inhibition) at 10uM": -26.8}, {"smiles": "Cc1ccccc1N(CC(=O)NCC1CCCO1)C(=O)C1(C)CC(=O)N=C2C=CC=CN21", "note": "(centres unmarked)", "hERG current change (%, negative = inhibition) at 10uM": -1.4}, {"smiles": "S=C(Nc1cccc(Cl)c1)NC1CC2CCCC(C1)N2C1CCCC1", "note": "(centres unmarked)", "hERG current change (%, negative = inhibition) at 10uM": 19}, {"smiles": "CCNc1nc(NCC)nc(N/N=C/c2ccc([N+](=O)[O-])o2)n1", "hERG current change (%, negative = inhibition) at 10uM": -50.8}, {"smiles": "O=C(C(Cc1ccccc1)n1cccc1)N1CCCCC1", "note": "(centres unmarked)", "hERG current change (%, negative = inhibition) at 10uM": 2.03}, {"smiles": "CC(=O)c1ccc(N2CCN(c3ccc(S(=O)(=O)NCCN(C)C)cc3[N+](=O)[O-])CC2)cc1", "hERG current change (%, negative = inhibition) at 10uM": -23.2}, {"smiles": "CN(C(=O)COC(=O)CSc1cc(Cl)ccc1Cl)c1c(N)n(Cc2ccccc2)c(=O)[nH]c1=O", "hERG current change (%, negative = inhibition) at 10uM": -0.021}, {"smiles": "CCOc1ccccc1NC(=O)C(Sc1nnc2ccccn12)c1ccccc1", "note": "(centres unmarked)", "hERG current change (%, negative = inhibition) at 10uM": -12.5}, {"smiles": "Cl.O=C(NC(=S)NC1CCN(Cc2ccccc2)CC1)c1ccc(F)cc1", "hERG current change (%, negative = inhibition) at 10uM": -72.3}, {"smiles": "O=C(CCc1ccccc1Cl)NC1CCCN(c2ccc(C(F)(F)F)cn2)C1", "note": "(centres unmarked)", "hERG current change (%, negative = inhibition) at 10uM": 13.4}, {"smiles": "COc1ccccc1NC(=O)CN1CCN(CC(=O)Nc2ccc(OC)c(OC)c2)CC1", "hERG current change (%, negative = inhibition) at 10uM": -24.4}, {"smiles": "CCc1ccc(N2C(=O)NC(=O)C(CCc3ccncc3)(CCc3ccncc3)C2=O)cc1", "hERG current change (%, negative = inhibition) at 10uM": -69.9}, {"smiles": "Cc1cc(N2CCN(c3ccccc3)CC2)nc(-c2ccccc2)n1", "hERG current change (%, negative = inhibition) at 10uM": -30.9}, {"smiles": "COc1ccc(/C=N/NC(=O)c2cccnc2)cc1O", "hERG current change (%, negative = inhibition) at 10uM": 11.1}, {"smiles": "O=C(NCC1CCCCC1)C1(CC2CC(c3ccc(Cl)cc3)=NO2)CCNCC1", "note": "(centres unmarked)", "hERG current change (%, negative = inhibition) at 10uM": -71.6}, {"smiles": "Cc1c(C)c2ccc(OC(C)C(=O)NC3CCN(Cc4ccccc4)CC3)cc2oc1=O", "note": "(centres unmarked)", "hERG current change (%, negative = inhibition) at 10uM": -54.2}, {"smiles": "Cc1cc(NC(=O)CSc2ccc(-c3ccc(Br)cc3)nn2)no1", "hERG current change (%, negative = inhibition) at 10uM": 11.1}, {"smiles": "COCCNc1oc(-c2ccc(C)cc2)nc1C#N", "hERG current change (%, negative = inhibition) at 10uM": 8.26}, {"smiles": "O=S(=O)(c1ccccc1)N1CCN(C2CCN(Cc3ccccc3)CC2)CC1", "hERG current change (%, negative = inhibition) at 10uM": -64}, {"smiles": "O=C(NCCCCNC(=O)c1ccccc1F)c1ccccc1F", "hERG current change (%, negative = inhibition) at 10uM": 14.8}, {"smiles": "Cc1cc(C)c(C(=O)OCC(=O)NC(=O)c2ccccc2)c(C)c1", "hERG current change (%, negative = inhibition) at 10uM": 11.9}, {"smiles": "Cc1ccc(S(=O)(=O)N(CC(O)CN2CCCC2)c2ccccc2)cc1", "note": "(centres unmarked)", "hERG current change (%, negative = inhibition) at 10uM": -62.2}, {"smiles": "OC(COc1ccc2cc(Br)ccc2c1)CN1CCOCC1", "note": "(centres unmarked)", "hERG current change (%, negative = inhibition) at 10uM": -48.4}, {"smiles": "CCc1nc(N2CCN(C(=O)c3ccccc3)CC2)c2c3c(sc2n1)CCCC3", "hERG current change (%, negative = inhibition) at 10uM": -12.2}, {"smiles": "COc1ccc(C(=O)N2CCN(C(=O)Cc3ccccc3)CC2)cc1OC", "hERG current change (%, negative = inhibition) at 10uM": 5.3}, {"smiles": "Brc1cccc(CNCCc2ccc3c(c2)OCO3)c1.O=C(O)C(=O)O", "hERG current change (%, negative = inhibition) at 10uM": -24.9}, {"smiles": "Cc1c(C(=O)NCc2ccco2)oc2ccc(S(=O)(=O)N3CCC4(CC3)OCCO4)cc12", "hERG current change (%, negative = inhibition) at 10uM": -19.7}, {"smiles": "C=CCNC(=S)N/N=C(\\C)c1ccc(-n2ccnc2)cc1", "hERG current change (%, negative = inhibition) at 10uM": -43}, {"smiles": "NC(N)=N/N=C/c1cn(-c2ccccc2)nc1-c1cccs1.O=[N+]([O-])O", "hERG current change (%, negative = inhibition) at 10uM": -62.1}, {"smiles": "O=C(NCc1cccnc1)/C(=C/c1ccccc1)NC(=O)c1ccccc1", "hERG current change (%, negative = inhibition) at 10uM": -34.5}, {"smiles": "COc1cc(C2CC(=O)Oc3c2c(=O)n(C)c2ccccc32)ccc1O", "note": "(centres unmarked)", "hERG current change (%, negative = inhibition) at 10uM": 14.7}, {"smiles": "COC(=O)COc1ccc(S(=O)(=O)Nc2ccc(NC(C)=O)cc2)cc1C", "hERG current change (%, negative = inhibition) at 10uM": 19.8}, {"smiles": "CCn1cc(C(=O)Nc2ncccc2O)c(=O)c2cc(F)c(N3CCN(C(=O)c4ccco4)CC3)cc21", "hERG current change (%, negative = inhibition) at 10uM": 1.98}, {"smiles": "Cc1ccc(N2C(=O)CC(Sc3cccs3)C2=O)cc1", "note": "(centres unmarked)", "hERG current change (%, negative = inhibition) at 10uM": 12}, {"smiles": "C#CC[N+](C)(C)CCCCCCCCCCCC.[Br-]", "hERG current change (%, negative = inhibition) at 10uM": -50.7}, {"smiles": "Cn1c(=O)c(=O)n(C)c2cc(S(=O)(=O)N3CC(=O)N(CCc4ccccc4)C(=O)C3)ccc21", "hERG current change (%, negative = inhibition) at 10uM": 19.4}, {"smiles": "CC(C)[C@H](NC(=O)c1ccccc1F)C(=O)Nc1ccc2c(c1)OCO2", "hERG current change (%, negative = inhibition) at 10uM": 5.82}, {"smiles": "O=C(CN1N=C(c2ccccc2)CCC1=O)NCCN1CCc2ccccc2C1", "hERG current change (%, negative = inhibition) at 10uM": -15.7}, {"smiles": "O=C(CSCc1ccccc1)Nc1ccc(F)c(F)c1", "hERG current change (%, negative = inhibition) at 10uM": -3.2}, {"smiles": "CN1Cc2ccccc2CC1CNCc1c(C(=O)N2CCCC2)nc2ccccn12", "note": "(centres unmarked)", "hERG current change (%, negative = inhibition) at 10uM": -73.5}, {"smiles": "COc1ccc(OC)c(CCNC(=O)Cn2nc(C)c3c(C)n(-c4ccccc4)nc3c2=O)c1", "hERG current change (%, negative = inhibition) at 10uM": 5}, {"smiles": "CCOC(=O)Cn1c(=O)c2c(nc(N3CCOCC3)n2C)n(C)c1=O", "hERG current change (%, negative = inhibition) at 10uM": -4.47}, {"smiles": "COc1ccc(/C=N/NC(=O)Cc2csc(Nc3cccc(C(F)(F)F)c3)n2)cc1C", "hERG current change (%, negative = inhibition) at 10uM": 10.7}, {"smiles": "CN(C)S(=O)(=O)c1cccc(COC(=O)c2ccc(Cl)cc2O)c1", "hERG current change (%, negative = inhibition) at 10uM": -7.36}, {"smiles": "COc1ccc(F)cc1CN1CCN(C(=O)CCC(=O)Nc2nnc(C3CCCCC3)s2)CC1", "hERG current change (%, negative = inhibition) at 10uM": -6.04}, {"smiles": "CCOc1ccc(N(CC)C(=O)Cc2c(C(=O)O)n(C)c3ccccc23)cc1", "hERG current change (%, negative = inhibition) at 10uM": 16.8}, {"smiles": "O=C(c1ccccc1)N1CCN(Cc2c[nH]c3ccccc23)CC1", "hERG current change (%, negative = inhibition) at 10uM": -16.4}, {"smiles": "CC(=O)c1cccc(NC(=O)CN2CCN(S(=O)(=O)/C=C/c3ccccc3)CC2)c1", "hERG current change (%, negative = inhibition) at 10uM": -53.9}, {"smiles": "CC1CN=C(NCc2ccc(F)cc2)S1", "note": "(centres unmarked)", "hERG current change (%, negative = inhibition) at 10uM": -8.5}, {"smiles": "CSc1ccc(CN2CCC(Cc3ccccc3)CC2)cc1", "hERG current change (%, negative = inhibition) at 10uM": -65.4}, {"smiles": "O=C(N/N=C\\c1ccc(F)cc1)c1cc(OCC(F)(F)F)ccc1OCC(F)(F)F", "hERG current change (%, negative = inhibition) at 10uM": -21}]}]}
